3CLpro inhibitor: SARS-CoV 3CLpro protease inhibition; inhibition, % at 6 µM; recombinant SARS-CoV 3CLpro, quenched FRET peptide cleavage; P0C6X7; 290,000 compounds, 0.14% hits; AID 1706; in the data active = inhibition above about 12%
CCHF vOTU inh: blocks the CCHF virus ovarian tumor domain protease; CCHFV vOTU protease, Pep-AMC fluorescence; inhibition, % at 11.5 µM; 370,000 compounds, 0.55% hits; AID 651958; in the data active = inhibition above about 30%; note: 0% = vehicle wells with enzyme and 100% = no enzyme wells
BoNT-F LC inh: BoNT F light chain protease inhibition; Multiplex microsphere protease cleavage assay, flow cytometry; inhibition, % at 10 µM; 360,000 compounds, 0.22% hits; AID 588497; in the data active = inhibition above about 35%, passing the limit was not always enough; inconclusive = no clear call, values can overlap the other calls; note: plate controls were buffer without enzyme for full effect and enzyme alone for no effect
BoNT-A LC inh2: inhibitors of Botulinum neurotoxin A light chain protease | multiplex microsphere protease substrate cleavage, flow cytometry | inhibition, % at 10 µM | 360,000 compounds, 0.17% hits; note: plate controls were buffer without enzyme for full effect and enzyme alone for no effect
Autofluor counter: flagged as autofluorescent in microsphere protease counterscreen. 360,000 compounds, 3.1% hits. AID 624483. compound autofluorescence counterscreen, microsphere flow cytometry; active compounds read high. fluorescence intensity (no concentration beside the values); in the data active = fluorescence intensity above about 16000; inconclusive = no clear call, values can overlap the other calls
Anthrax LF prot: inhibitors of Bacillus anthracis lethal factor protease; P15917; multiplex microsphere protease cleavage assay, LF; inhibition, % at 10 µM; 360,000 compounds, 0.12% hits; AID 588501; note: plate controls were buffer without enzyme for full effect and enzyme alone for no effect
Target sequence (P15917 whole entry, looked up): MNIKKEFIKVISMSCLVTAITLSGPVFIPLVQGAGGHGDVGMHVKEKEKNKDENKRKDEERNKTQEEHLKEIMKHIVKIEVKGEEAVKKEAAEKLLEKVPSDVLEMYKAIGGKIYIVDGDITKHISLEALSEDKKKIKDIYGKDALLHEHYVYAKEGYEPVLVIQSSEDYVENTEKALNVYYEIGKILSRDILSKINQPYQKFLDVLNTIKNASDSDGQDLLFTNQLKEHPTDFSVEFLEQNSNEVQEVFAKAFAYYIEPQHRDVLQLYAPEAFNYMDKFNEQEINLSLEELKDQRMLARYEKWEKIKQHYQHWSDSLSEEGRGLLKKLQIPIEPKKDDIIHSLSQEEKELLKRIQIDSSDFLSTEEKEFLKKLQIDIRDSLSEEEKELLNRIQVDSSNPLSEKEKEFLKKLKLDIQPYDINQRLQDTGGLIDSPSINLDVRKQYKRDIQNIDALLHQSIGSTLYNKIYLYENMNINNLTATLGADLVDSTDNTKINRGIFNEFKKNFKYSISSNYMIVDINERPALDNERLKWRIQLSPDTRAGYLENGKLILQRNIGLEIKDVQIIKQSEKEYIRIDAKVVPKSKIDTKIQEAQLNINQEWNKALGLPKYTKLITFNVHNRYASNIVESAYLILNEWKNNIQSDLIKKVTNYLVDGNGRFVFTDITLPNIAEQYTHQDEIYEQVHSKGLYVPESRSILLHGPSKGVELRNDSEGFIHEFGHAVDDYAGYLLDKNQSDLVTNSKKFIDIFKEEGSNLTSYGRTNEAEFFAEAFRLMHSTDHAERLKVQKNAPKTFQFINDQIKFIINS
* hit, by the source's call. Shown are actives, neighbours in structure and some others; about 3.9% of the full set was active somewhere. Cut-off read from the data, not from the text of the source, unless noted: active = inhibition above about 30%; inconclusive = no clear call, values can overlap the other calls; inactive = below that.

For CN1CCc2c(C#N)c(N3CCCCC3)nc(N3CCOCC3)c2C1 the results were 3CLpro inhibitor 5.
Screening COC(=O)c1c(C(=O)OC)c2n(c1C)Cc1ccccc1C2 returned 3CLpro inhibitor -5, CCHF vOTU inh -1, BoNT-F LC inh 0, BoNT-A LC inh2 -1, Autofluor counter 22637* and Anthrax LF prot -3.
`FC(F)(F)c1cccc(Oc2ccc3c(C(F)(F)F)cc(C(F)(F)F)nc3n2)c1` gave 3CLpro inhibitor 3, CCHF vOTU inh 0, BoNT-F LC inh 1, BoNT-A LC inh2 inconclusive, Autofluor counter 21842* and Anthrax LF prot -2.
Screening O=C1Nc2ccccc2/C1=C/c1ccccc1F returned 3CLpro inhibitor 3, CCHF vOTU inh -14, BoNT-F LC inh 1, BoNT-A LC inh2 -2, Autofluor counter 3986 and Anthrax LF prot 0.
Screening CCCc1ccc(C(=O)N2CCN(c3ccccc3OCC)CC2)cc1 returned 3CLpro inhibitor 3, CCHF vOTU inh 6, BoNT-F LC inh -8, BoNT-A LC inh2 -3, Autofluor counter 25022* and Anthrax LF prot 0.
`CCc1nc2ccc(C(=O)Nc3ccc4c(c3)OCC(=O)N4)cn2c1N(C)Cc1nccn1C` gave CCHF vOTU inh 14, BoNT-F LC inh -13, BoNT-A LC inh2 0, Autofluor counter 3854 and Anthrax LF prot -4.
For CCCC(=O)C1=C(N2CCCCC2)CC(C)(C)C(C(=O)OC)C1=O (stereo not given) the results were 3CLpro inhibitor 0, CCHF vOTU inh 3, BoNT-F LC inh -5, BoNT-A LC inh2 0, Autofluor counter 3950 and Anthrax LF prot -3.
For Nc1nncn1C(=O)CCc1ccccc1 the results were 3CLpro inhibitor -1, CCHF vOTU inh 23, BoNT-F LC inh -4, BoNT-A LC inh2 inconclusive, Autofluor counter 22172* and Anthrax LF prot -1.
Screening CC1(C)Cc2nc3sc4c(OCc5ccccc5)ncnc4c3cc2CO1 returned 3CLpro inhibitor -2, CCHF vOTU inh 3, BoNT-F LC inh 5, BoNT-A LC inh2 0, Autofluor counter 3680 and Anthrax LF prot 3.
CCCCCCN1C[C@@H](O)[C@H](n2cc(COC(=O)c3ccccc3)nn2)C[C@@H]1c1ccc(OC)cc1 was read as CCHF vOTU inh 10, BoNT-F LC inh 2, BoNT-A LC inh2 0, Autofluor counter 4012 and Anthrax LF prot -1.
COc1cccc(CN2CC(C(=O)NCCOc3ccccc3)CCC2=O)c1 (stereo not given) was read as 3CLpro inhibitor -4, CCHF vOTU inh 4, BoNT-F LC inh 5, BoNT-A LC inh2 1, Autofluor counter 5127 and Anthrax LF prot 3.
For COc1cccc(-c2nc(NC(C)C)c3ccccc3n2)c1O the results were 3CLpro inhibitor 4, CCHF vOTU inh 13, BoNT-F LC inh -7, BoNT-A LC inh2 -4, Autofluor counter 24838* and Anthrax LF prot -6.
`Cc1cccc2sc(NC(=O)Cn3cccc3)nc12` gave 3CLpro inhibitor -3, CCHF vOTU inh 12, BoNT-F LC inh -10, BoNT-A LC inh2 -1, Autofluor counter 6057 and Anthrax LF prot 2.
CCOc1cc(C2C(C#N)=C(N)SC(N)=C2C#N)ccc1OCCN1CCOCC1 was read as 3CLpro inhibitor 4, CCHF vOTU inh -12, BoNT-F LC inh 4, BoNT-A LC inh2 1, Autofluor counter 8863 and Anthrax LF prot -3.
For O=C(NCSC1=NCCS1)c1ccccc1 the results were 3CLpro inhibitor 2, CCHF vOTU inh 5, BoNT-F LC inh -6, BoNT-A LC inh2 -4, Autofluor counter 24719* and Anthrax LF prot 1.
For CC1CC(=O)N(Cc2ccccc2)c2ccccc2N1C=O (stereo not given) the results were 3CLpro inhibitor -3, CCHF vOTU inh 0, BoNT-F LC inh 0, BoNT-A LC inh2 0, Autofluor counter 20499* and Anthrax LF prot -5.
CCNc1oc(-c2ccc(OC)cc2)nc1S(=O)(=O)c1ccc(Br)cc1 was read as 3CLpro inhibitor 0, CCHF vOTU inh -10, BoNT-F LC inh -7, BoNT-A LC inh2 inconclusive, Autofluor counter 21449* and Anthrax LF prot -1.
`COc1ccc([C@H]2C[C@@H](O)[C@H](n3cc(C4CC4)nn3)CN2CC2CCCCC2)cc1` gave CCHF vOTU inh 10, BoNT-F LC inh -2, BoNT-A LC inh2 0, Autofluor counter 2927 and Anthrax LF prot -1.
`CC(C)c1ccccc1N1CC(C(=O)O)CC1=O` (stereo not given) gave 3CLpro inhibitor -10, CCHF vOTU inh -7, BoNT-F LC inh 1, BoNT-A LC inh2 2, Autofluor counter 21241* and Anthrax LF prot -14.
`CCOC(=O)c1c(NC(=O)CSc2nncs2)sc(C)c1C` gave 3CLpro inhibitor 0, CCHF vOTU inh 4, BoNT-F LC inh 4, BoNT-A LC inh2 0, Autofluor counter 2452 and Anthrax LF prot -4.
`O=S(=O)(c1ccccc1)N1CCCc2nc(-c3ccc(F)cc3)ccc21` gave CCHF vOTU inh -1.
Screening Cc1ccc(N(c2ncnc(N)c2[N+](=O)[O-])C2CCCCC2)cc1 returned 3CLpro inhibitor 1, CCHF vOTU inh 8, BoNT-F LC inh 1, BoNT-A LC inh2 0, Autofluor counter 23258* and Anthrax LF prot 0.
Cc1c(Cl)cccc1NC(=O)CC(C(=O)O)C1CCCO1 (stereo not given) was read as 3CLpro inhibitor 1, CCHF vOTU inh -3, BoNT-F LC inh 0, BoNT-A LC inh2 1, Autofluor counter 22699* and Anthrax LF prot -3.
`COc1cccc(NC(=O)c2cc([N+](=O)[O-])ccc2N2CCN(C)CC2)c1` gave 3CLpro inhibitor 1, CCHF vOTU inh 1, BoNT-F LC inh -6, BoNT-A LC inh2 0, Autofluor counter 2725 and Anthrax LF prot 0.
Screening COc1ccc(C(=O)NC(=S)N(Cc2ccccc2)Cc2ccccc2)cc1 returned 3CLpro inhibitor -2, CCHF vOTU inh 9, BoNT-F LC inh -2, BoNT-A LC inh2 0, Autofluor counter 16570* and Anthrax LF prot -6.
For CCOC(=O)CC1C(=O)NCCN1C(=O)c1ccc(Cl)cc1Cl (stereo not given) the results were 3CLpro inhibitor -3, CCHF vOTU inh -4, BoNT-F LC inh 4, BoNT-A LC inh2 -1, Autofluor counter 3885 and Anthrax LF prot -18.
Cc1ccc(N=CC2=C(O)CC(c3ccco3)CC2=O)cc1 (stereo not given) was read as 3CLpro inhibitor -2, CCHF vOTU inh 7, BoNT-F LC inh 18, BoNT-A LC inh2 10, Autofluor counter 17259* and Anthrax LF prot -1.
CCOC(=O)N1CCC(NS(=O)(=O)c2ccc3c(c2)oc(=O)n3C)CC1 was read as 3CLpro inhibitor 4, CCHF vOTU inh 10, BoNT-F LC inh -1, BoNT-A LC inh2 2, Autofluor counter 16773* and Anthrax LF prot 2.
CCOc1ccc(-c2nnn(CC(=O)NCCc3c[nH]c4ccccc34)n2)cc1 was read as 3CLpro inhibitor 5, CCHF vOTU inh 4, BoNT-F LC inh 1, BoNT-A LC inh2 1, Autofluor counter 8532 and Anthrax LF prot -9.
COc1ccccc1NC(=O)N(CCN1CCCC1)Cc1cc2cc(C)ccc2[nH]c1=O was read as 3CLpro inhibitor -2, CCHF vOTU inh -12, BoNT-F LC inh -2, BoNT-A LC inh2 -3, Autofluor counter 23245* and Anthrax LF prot 0.
